Assay outcomes deposited in PubChem BioAssay by National Center for Advancing Translational Sciences (NCATS).
A selection: hits, their analogues and other compounds. The true share with any hit is near 10%.
CtBP-E1A blk: blocks the CtBP interaction with E1A | AlphaScreen GST-E1A/His-CtBP binding, 1536-well; stronger effect = lower value | activity change, % (concentration not given with the values) | actives 0.49% (n = 340,000); in the data active = activity change below about -65%; inconclusive = mostly about -30% to -63%; note: % is set by controls: 0 for no effect and ±100 for the full control effect
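Homogeneous bead-based format: GST-tagged E1A captured on glutathione donor beads, His-tagged CtBP on nickel acceptor beads; compounds precede bead addition by 2 h at 37 °C.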
G9a block: inhibitors of human histone lysine methyltransferase G9a; Q96KQ7; G9a H3K9 monomethylation, AlphaScreen, 2 h; Potency, µM (series often up to 102 µM), without a hit: top-dose activity, negative = inhibition, most hits filed as inhibitors; actives 8.8% (n = 350,000); AID 504332; note: potency is the fitted concentration of half-maximal effect; % is set by controls: 0 for no effect and ±100 for the full control effect; nearly all actives have a fitted effect of over 75% in size
Target sequence (Q96KQ7 913-1193 limits assumed): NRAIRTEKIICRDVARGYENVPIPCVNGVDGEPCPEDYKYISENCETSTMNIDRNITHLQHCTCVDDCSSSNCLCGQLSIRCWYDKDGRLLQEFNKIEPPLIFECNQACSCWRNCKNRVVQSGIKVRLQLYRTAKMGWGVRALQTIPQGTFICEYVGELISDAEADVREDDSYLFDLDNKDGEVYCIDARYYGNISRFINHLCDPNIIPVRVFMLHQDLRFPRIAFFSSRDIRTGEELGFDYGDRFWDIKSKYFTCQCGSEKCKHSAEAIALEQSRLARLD
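Enzyme 20 nM + cpd, 15 min RT; add b-H3K9 pep 500 nM / SAM 20 uM; 2 h RT; anti-H3K9me1 Ab 0.5 ug/mL + SA donor / anti-rabbit acceptor beads 20 ug/mL each, 10 min; AlphaScreen read.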
BAZ2B inh: inhibitors of human BAZ2B bromodomain; actives 4.4% (n = 360,000); AlphaScreen BAZ2B-H3K14Ac peptide displacement; Potency, µM (highest dose often 114 µM), for inactives: top-dose activity change, negative = inhibition, actives largely listed as inhibitors; Q9UIF8; note: potency is the fitted concentration of half-maximal effect; % is set by controls: 0 for no effect and ±100 for the full control effect; nearly all actives have a fitted effect of over 60% in size
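Compounds, titrated to a top concentration of 110 uM, were incubated 30 min at room temperature with preformed BAZ2B/acetyl-K14 H3 peptide complex (50 nM each). Proximity signal was measured by AlphaScreen after 20 min with beads.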
Six1-Eya2 blk: blocks human Six1 binding to Eya2. AlphaScreen GST-Six1/His-Eya2 binding, biochemical; stronger effect = lower value. Q15475+O00167. actives 0.56% (n = 360,000). activity change, % (concentration not given with the values); in the data active = activity change below about -65%; inconclusive = mostly about -30% to -63%; note: % is set by controls: 0 for no effect and ±100 for the full control effect
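AlphaScreen luminescence read after one hour at 37 °C in darkness. Pin-transferred compounds met GST-Six1 and His-Eya2 protein (5X stock 250 nM/500 nM) plus glutathione donor and Ni-chelate acceptor beads (5X, 50 ug/mL).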
JMJD2A Tudor: JMJD2A Tudor domain (human) inhibition | O75164 | AlphaScreen JMJD2A-Tudor / H3K4me3 peptide binding | Potency, µM (highest dose often 114 µM), for inactives: top-dose activity change, negative = inhibition, actives largely listed as inhibitors | actives 4.4% (n = 390,000) | AID 504339; note: potency is the fitted concentration of half-maximal effect; % is set by controls: 0 for no effect and ±100 for the full control effect; nearly all actives have a fitted effect of over 50% in size
HP1b chromo inh: HP1-beta chromodomain-methylated histone interaction inhibition; Potency, µM (doses to about 114 µM), inactives show top-dose activity change, negative = inhibition, hits mostly inhibitors; AlphaScreen HP1-beta / biotin-H3K9me3 peptide binding; actives 0.56% (n = 390,000); P83916; note: potency is the fitted concentration of half-maximal effect; nearly all actives have a fitted effect of over 70% in size
Target sequence (P83916 whole entry, looked up): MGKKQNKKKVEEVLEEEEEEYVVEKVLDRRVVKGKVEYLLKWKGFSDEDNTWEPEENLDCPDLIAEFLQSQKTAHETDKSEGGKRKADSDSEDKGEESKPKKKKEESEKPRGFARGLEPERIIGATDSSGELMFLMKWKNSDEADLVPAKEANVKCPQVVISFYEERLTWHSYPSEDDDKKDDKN
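Compound inhibition of the preformed complex between 50 nM HP1-beta and 50 nM biotinylated H3K9me3 peptide was read by AlphaScreen. Buffer was PBS pH 7.4 with 0.01% Tween-20. Incubations ran 30 min at room temperature, with 10 ug/mL donor/acceptor beads.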
Numbers without * were called inactive; ! = repeats disagree; [ ] = another dose, or the depositor's remark. Unless noted, calls come from the whole dose curve; as a rule, active = well fitted inhibition curve with a large enough effect; inconclusive = small, poorly fitted or top-dose-only effect; inactive = no such curve, though single readings can be large or run the other way.

Cc1noc(NS(=O)(=O)c2ccc(NC(=O)CSc3ncccn3)cc2)c1C was read as CtBP-E1A blk 1, G9a block inconclusive, BAZ2B inh 3%, Six1-Eya2 blk 6, JMJD2A Tudor -30% and HP1b chromo inh 38%.
For COc1ccc(N2C(S)=C(C#N)C(=O)NC23CCCCC3)cc1 the results were CtBP-E1A blk -14, G9a block 35µM*, BAZ2B inh inconclusive, Six1-Eya2 blk 24, JMJD2A Tudor -14% and HP1b chromo inh 30%.
CN(C)CCCNC(=O)N1c2ccccc2C=Cc2ccccc21 was read as CtBP-E1A blk -2, BAZ2B inh 10%, Six1-Eya2 blk 8, JMJD2A Tudor inconclusive and HP1b chromo inh 10%.
CCC(Sc1nc2c(sc3ccccc32)c(=O)n1CCCC(=O)NC1CCCC1)C(=O)Nc1cccc(OC)c1 (centres undefined) was read as G9a block 19%[59 µM], BAZ2B inh 27%, JMJD2A Tudor 0% and HP1b chromo inh 65%.
Cc1ccc(C)n1NC(=O)c1cccs1 was read as CtBP-E1A blk -8, G9a block -15%[12.7 µM], BAZ2B inh -21%, Six1-Eya2 blk 9, JMJD2A Tudor -26% and HP1b chromo inh -3%.
Screening NC(=O)C[n+]1cccc(C(=O)Nc2ccccc2)c1 returned CtBP-E1A blk -8, G9a block 50µM*, BAZ2B inh -30%, Six1-Eya2 blk 10, JMJD2A Tudor -8% and HP1b chromo inh -5%.
CCN(CC)C(=O)CC(c1ccc2c(c1)OCO2)c1c(OC)cc(OC)c2ccc(=O)oc12 (centres undefined) was read as CtBP-E1A blk 1, G9a block -3%[59 µM], BAZ2B inh -35%, Six1-Eya2 blk 0, JMJD2A Tudor -34% and HP1b chromo inh 4%.
`COCCNC(=O)C1(C)CCN(C(=O)c2sc(-c3ccccc3)nc2C)C1` (centres undefined) gave CtBP-E1A blk 2 and Six1-Eya2 blk 5.
`Cc1cccc(N2C(=O)C(O)=C(C(=O)c3cccs3)C2c2cccc(Oc3ccccc3)c2)n1` (centres undefined) gave CtBP-E1A blk 0, G9a block 50µM*, BAZ2B inh inconclusive, Six1-Eya2 blk 8, JMJD2A Tudor -33% and HP1b chromo inh 19%.
Screening CN(C)c1ccc(-c2csc(C(O)c3ccccc3)n2)cc1 (centres undefined) returned CtBP-E1A blk inconclusive and Six1-Eya2 blk -29.
Screening Nc1nc(CN2CCCCCC2)nc(Nc2ccc(F)cc2)n1 returned CtBP-E1A blk -21, G9a block 10µM*, BAZ2B inh 7.1µM*, Six1-Eya2 blk -19, JMJD2A Tudor 79µM* and HP1b chromo inh 19%.
CCOc1cc(C(Nc2cc(C)ccn2)c2ccc3cccnc3c2O)ccc1OC (centres undefined) was read as G9a block 3.2µM*, BAZ2B inh 10µM*, JMJD2A Tudor 18µM* and HP1b chromo inh 14µM*.
Screening CN(CCO)C1=NS(=O)(=O)c2cc([N+](=O)[O-])ccc21 returned CtBP-E1A blk -1, G9a block 79µM*, BAZ2B inh 0%, Six1-Eya2 blk 7, JMJD2A Tudor -1% and HP1b chromo inh 28%.
For CCC(C(=O)Nc1ccc(C(=O)OC)cc1)n1c(=O)c(-c2ccccc2NC(C)=O)nc2ccccc21 (centres undefined) the results were G9a block inconclusive, BAZ2B inh inconclusive, JMJD2A Tudor -28% and HP1b chromo inh 1%.
`CCN(CCO)C1CC(=O)N(c2ccccc2C)C1=O` (centres undefined) gave CtBP-E1A blk 8, G9a block 4µM*, BAZ2B inh -4%, Six1-Eya2 blk -2, JMJD2A Tudor 40µM* and HP1b chromo inh 26%.
O=C(O)/C=C\c1cn(-c2ccccc2)nc1-c1cc2ccccc2o1 was read as CtBP-E1A blk -4, G9a block -30%, BAZ2B inh -37%, Six1-Eya2 blk 13, JMJD2A Tudor -21% and HP1b chromo inh 9%.
`CCOc1ccc(NS(=O)(=O)c2cc(C(=O)N3CC(C)OC(C)C3)ccc2C)cc1` (centres undefined) gave CtBP-E1A blk 1, G9a block 16%[0.501 µM], BAZ2B inh 9%, Six1-Eya2 blk 7, JMJD2A Tudor -11% and HP1b chromo inh 12%.
`O=C(O)/C=C/C(=O)Nc1cccc2c1-c1ccccc1C2=O` gave CtBP-E1A blk 12, Six1-Eya2 blk -4, JMJD2A Tudor -28% and HP1b chromo inh 45%.
O=[N+]([O-])c1ccc(O)c(/C=N/Nc2ccccc2Cl)c1 was read as G9a block 6.3µM*, BAZ2B inh -26%, Six1-Eya2 blk 0, JMJD2A Tudor -8%[11.4 µM] and HP1b chromo inh -3%.
O=C1C(Cl)=C(N2CCOCC2)C(=O)N1c1ccccc1Cl was read as CtBP-E1A blk -1, G9a block -14%[59 µM], BAZ2B inh 34%, Six1-Eya2 blk -6, JMJD2A Tudor -3% and HP1b chromo inh 31%.
COc1ccc(-c2csc(Nc3cccc(C)n3)n2)cc1C was read as CtBP-E1A blk 4, G9a block 50µM*, BAZ2B inh -34%, Six1-Eya2 blk -6, JMJD2A Tudor -24% and HP1b chromo inh -28%.
Screening CCOC(=O)[C@@H]1[C@H]2COc3cc(OC)ccc3[C@@H]2N2C(=O)N(c3cccc(C)c3)C(=O)[C@]12C returned CtBP-E1A blk 3, Six1-Eya2 blk -2, JMJD2A Tudor -28% and HP1b chromo inh 34%.
For Cc1ccc(NC(=O)c2ncn(-c3ccccc3)n2)cc1Cl the results were G9a block 13%[59 µM], BAZ2B inh 1%, JMJD2A Tudor -17% and HP1b chromo inh 8%.
CCOC(=O)CCCCC(=O)c1[nH]c(=O)[nH]c1CSc1nc2ccccc2[nH]1 was read as CtBP-E1A blk 0, G9a block 1.6µM*, BAZ2B inh inconclusive, Six1-Eya2 blk 0, JMJD2A Tudor 79µM* and HP1b chromo inh 21%.
COc1ccc(OC)c(N(C)S(=O)(=O)c2ccc3c(c2)NC(=O)CC(=O)N3)c1 was read as G9a block 2%[59 µM], BAZ2B inh -2%, JMJD2A Tudor -5% and HP1b chromo inh 48%.
Screening CCOC(=O)N1CCN(S(=O)(=O)c2ccc(C(=O)Nc3sc4c(c3C(=O)OC)CCN(C)C4)cc2)CC1 returned CtBP-E1A blk -6, G9a block 56µM*, BAZ2B inh -23%, Six1-Eya2 blk -7, JMJD2A Tudor -28% and HP1b chromo inh 32%.
For Cc1ccc(-c2csc(NS(=O)(=O)c3cccc(F)c3)n2)o1 the results were CtBP-E1A blk -4, Six1-Eya2 blk -25, JMJD2A Tudor 56µM* and HP1b chromo inh -32%.
Screening Cc1ccc(/C=C/C(=O)OCC(=O)NCCN2C(=O)CSC2=O)o1 returned CtBP-E1A blk -17, G9a block 50µM*, BAZ2B inh -23%, Six1-Eya2 blk 6, JMJD2A Tudor -14% and HP1b chromo inh 22%.
`COc1ccc(/C=C/CN2CCN(CC(C)C)C(CCO)C2)cc1` (centres undefined) gave CtBP-E1A blk -18, G9a block inconclusive, BAZ2B inh -2%, Six1-Eya2 blk -10, JMJD2A Tudor -14% and HP1b chromo inh 24%.
